Experimental data taken from the supplement of paper PMC13380429.

Test system: Vero E6 infected with SARS-CoV-2
Test: inhibition of SARS-CoV-2 cytopathic effect; higher = more antiviral protection, active = above 15
Settings: 48 h

Measured: inhibition of SARS-CoV-2 cytopathic effect

O=C(N/N=C/c1ccc(O)c(O)c1)c1cc2ccccc2cc1O [dynasore]
inactive: 1 nM -1.99% | 8.33 nM 1.05% | 100 nM -1.82% | 833.33 nM -0.26% | 10000 nM 0.04%

CC(C)[N+](C)(CCOC(=O)C1c2ccccc2Oc2ccccc21)C(C)C [propantheline]
inactive: 1 nM 0.61% | 8.33 nM 0.91% | 100 nM -0.81% | 833.33 nM -1.32% | 10000 nM -0.04%

O=C(/C=C/C=C/c1ccc2c(c1)OCO2)N1CCCCC1 [piperine]
inactive: 1 nM -1.58% | 8.33 nM -1.88% | 100 nM -3.68% | 833.33 nM -2.45% | 10000 nM 5.15%

COc1ccc(-c2cc(=O)c3c(OC)c(OC)c(OC)c(OC)c3o2)cc1OC [nobiletin]
inactive: 1 nM -1.63% | 8.33 nM -2.18% | 100 nM -7.44% | 833.33 nM -2.1% | 10000 nM -0.29%

OCc1cc([C@@H](O)CNCCCCCCOCCOCc2c(Cl)cccc2Cl)ccc1O [vilanterol]
inactive: 1 nM -1.65% | 8.33 nM -1.28% | 100 nM 0.86% | 833.33 nM -0.19% | 10000 nM -2.68%

CS(=O)(=O)N1CCc2c(-c3cnc(N)nc3)nc(N3CCOCC3)nc21
inactive: 1 nM -2.71% | 8.33 nM 1.07% | 100 nM 1.27% | 833.33 nM -3.9% | 10000 nM -8.89%

COc1cc2cc(c1Cl)N(C)C(=O)C[C@H](OC(=O)C(C)C)[C@]1(C)O[C@@H]1[C@H](C)[C@@H]1C[C@@](O)(NC(=O)O1)[C@H](OC)/C=C/C=C(\C)C2 [ansamitocin-p-3]
inactive: 1 nM 2.87% | 8.33 nM -1.3% | 100 nM -3.14% | 833.33 nM -0.53% | 10000 nM 0.75%
